The results in this text go back to PubChem BioAssay AID1347426 (Functional Genomics Laboratory (NCATS/FGL), 2020).

Hit rate of the full screen: of about 31,000 sequences, about 1,400 (4.5%) were called active.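 How the source made its calls: active means median seed-adjusted z-score above 1 or below -1; inactive means the rest.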 The full list was thinned out, with actives kept by preference.

A short description of this assay: Novel Modifiers of Survival Motor Neuron (SMN) Protein: Gene Identification via Genome-wide siRNA Screen. The conditions noted are these: HEK293T SMN2-luciferase reporter, siRNA knockdown, 72 h; actives lie on both sides. Put shortly: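 Each of three siRNAs per gene is reverse-transfected (1 pmol) into reporter HEK293T cells whose luciferase output tracks SMN protein level. After 72 h culture, ONE-Glo luminescence is control-normalized, log10-transformed and MAD-standardized; Common Seed Analysis deprioritizes seed-driven hits.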
(A reporter such as luciferase makes a cellular process visible.)
As for CUUGGACACUGAAAACGCATT against ITGAM, the median seed-adjusted z-score was -1.56 (active).

In the case of CCUAUGAUAUGGUUCCAGATT against COX5A, the median seed-adjusted z-score is -0.348 (inactive).

As to GAGUAGUUUAGAUAAGUUATT against SPAG9, the median seed-adjusted z-score was 0.0795 (inactive).

As for AGAUGAGAACUCUAAGCAATT against CHRM2, the median seed-adjusted z-score was 0.053 (inactive).

Regarding GGAUAUCAAUCGAGUACAATT against PIK3R3, the median seed-adjusted z-score was -1.88 (active).

On to GCUACUUCUCAGUUGCUAATT against NDST4, for which the median seed-adjusted z-score is 0.426 (inactive).

In the case of GGAACAGCGCAGUACGUUUTT against PDPK1, the median seed-adjusted z-score is 0.0807 (inactive).

GUCUGAAUGUCGAAGAGAATT against G3BP1: the median seed-adjusted z-score is -0.593 (inactive).

Regarding GCAGCUCCGAAUUCAGGAATT against TFE3, the median seed-adjusted z-score was -0.0442 (inactive).

CAUUGGAAAGUGCGAGUUATT against HUWE1: the median seed-adjusted z-score was 0.734 (inactive).

Consider GAAUUAUGGAUGACGAUAATT against CAPSL, for which the median seed-adjusted z-score is -0.168 (inactive).

With GCUGCUCCCGGAAAUGCAATT against ISOC2, the median seed-adjusted z-score is -0.599 (inactive).

In the case of CAGACACCUUCAUACCUUATT against BHMT, the median seed-adjusted z-score is 0 (inactive).

In the case of GGAACGAGGCAGAUAUGGATT against NMNAT2, the median seed-adjusted z-score is -1.58 (active).

On to GAGCUGAUCUGUUACAAGUTT against DAK, for which the median seed-adjusted z-score is -0.372 (inactive).

Consider CGUGAUCUCAAGUCCAACATT against MAP3K11, for which the median seed-adjusted z-score was 0.773 (inactive).

For GGAUGAUAUUCUAUCCUUUTT against IPO13, the median seed-adjusted z-score is 0.612 (inactive).

Consider GUCUGGAGAUCAUAUUUUUTT against PIM3, for which the median seed-adjusted z-score is -1.01 (active).

Regarding UAUGGGCUCUUGAACCAAATT against MTNR1B, the median seed-adjusted z-score is -0.393 (inactive).

For CCAUCGUCAUGGUUACCAATT against PTPRA, the median seed-adjusted z-score is -0.438 (inactive).

As for AGAGGAAGAUAGAUUUUCUTT against PFDN5, the median seed-adjusted z-score is 0.562 (inactive).

Consider GGUUGCUACGGGAACAAUATT against ARSD, for which the median seed-adjusted z-score is -0.447 (inactive).

As for GCCUGAUAACGUAAUAACATT against ARSA, the median seed-adjusted z-score was 0.0938 (inactive).

In the case of CUGAGACCCUGUUGACUGATT against PGS1, the median seed-adjusted z-score is 1.36 (active).

Regarding GCACGACUUUGUACUCAGATT against HES5, the median seed-adjusted z-score is -0.00853 (inactive).

Take “CGAUAUGGAAAAUCCCUAUTT against ANXA10”: the median seed-adjusted z-score was 0.0445 (inactive).

AGACGAUCCGGGUAAAGUUTT against LSM7: the median seed-adjusted z-score is -0.45 (inactive).

In the case of CCAAGGAGCUUACUAUGGATT against SETDB2, the median seed-adjusted z-score is 0.417 (inactive).

In the case of GGAUAAACCUAUGCAUACATT against CCNF, the median seed-adjusted z-score is -0.435 (inactive).

Consider GAUCCUCAGUAAACCUAUUTT against DDX46, for which the median seed-adjusted z-score is -1.24 (active).

For AGAUGAAGCUGCAAGUGUATT against COX10, the median seed-adjusted z-score was 0.339 (inactive).

For GGAUUACUCUUUUGGUGCATT against IRF5, the median seed-adjusted z-score was -0.146 (inactive).

In the case of GAGUGGAGCGUACAUCCUATT against ZXDA, the median seed-adjusted z-score was -0.0748 (inactive).

Take GGUGAUGAGUGUUCCUACATT against KCNA4: the median seed-adjusted z-score is -0.634 (inactive).

In the case of GUGUGGACUUGGAACAAUATT against THUMPD2, the median seed-adjusted z-score was -0.129 (inactive).

As to GGGUUAAUGUUGAGGAAUUTT against NME7, the median seed-adjusted z-score is -0.331 (inactive).

On to CCUUUAACCAGUCUGCACATT against ZNF85, for which the median seed-adjusted z-score is -1.01 (active).

Consider CCAGUUUAUUGGAAACCGATT against NOP56, for which the median seed-adjusted z-score was 0.307 (inactive).

In the case of GGAGAAUGCAAUCCGCUUATT against SVIL, the median seed-adjusted z-score was 0.0852 (inactive).

In the case of GCGACCAACUGAUUGUCGATT against PTPRZ1, the median seed-adjusted z-score was 1.73 (active).

With UCCUUUAACUCGACAGUCATT against DRG2, the median seed-adjusted z-score was -0.175 (inactive).

Regarding GCAUGAAUGCAACCUGAUUTT against DDX55, the median seed-adjusted z-score was 0.507 (inactive).

Consider CCUUUUACAUGUUCUAUUUTT against SIVA1, for which the median seed-adjusted z-score was 0.0451 (inactive).

As to AGAGCUAGAUGGAAGAACATT against SFRS3, the median seed-adjusted z-score is 2.74 (active).

With GCAUUGUGAUCGAGGACAATT against HCN2, the median seed-adjusted z-score was 0 (inactive).

Turning to GCCUUCUUCUUAUGCAAGATT against ACTL6B, the median seed-adjusted z-score was 0.0703 (inactive).

Turning to GGAGCGAGCUGGUGCAUAATT against SH3BP5, the median seed-adjusted z-score is -0.707 (inactive).

As for CGAUGGGUAUGAGCCUGGATT against ATHL1, the median seed-adjusted z-score was 0 (inactive).

In the case of CCAAGAUGAGUAUAAAACATT against HRC, the median seed-adjusted z-score is 1.06 (active).

In the case of UGUUAAGCUUCAUCAGUAUTT against MRGPRX1, the median seed-adjusted z-score is -0.188 (inactive).

Consider ACAUCUGCCUGAUCUCAUATT against INDO, for which the median seed-adjusted z-score was 0.0511 (inactive).

On to AGCCUGAAAGUAUCCGUAATT against CLTA, for which the median seed-adjusted z-score was 0.243 (inactive).

GGAAAAACCAACCAAGUUATT against RUFY1: the median seed-adjusted z-score is 0.119 (inactive).

Regarding CCUAUGGACUGAACAGGGATT against ZDHHC3, the median seed-adjusted z-score was 0.229 (inactive).

For the sequence GGACAGAGGGCAACUAUAATT against KCNV2, the median seed-adjusted z-score was -1.13 (active).

As for UCGUGGUUGUUAAUUUGAATT against CSNK1E, the median seed-adjusted z-score is -0.796 (inactive).

Regarding GCAUGGGAAUCAUUGUGCUTT against PPIL1, the median seed-adjusted z-score is 0.166 (inactive).

With CAGUUCAAGUGACCAUUGATT against CD300LF, the median seed-adjusted z-score was -0.264 (inactive).

For CAGAGUAUGUAAAUAGACATT against CAPRIN1, the median seed-adjusted z-score was 1.36 (active).

Consider GGAGCUACUUAAUCGGGAUTT against ANGEL1, for which the median seed-adjusted z-score is -0.332 (inactive).

Consider GAAGUGUUAUGUAAGGAGATT against EPHX2, for which the median seed-adjusted z-score was 0 (inactive).

As for CCCUCGAAUUCGCAUAGAATT against DIS3, the median seed-adjusted z-score was 0.266 (inactive).

In the case of ACCUCUACGUGGUCAGCUATT against DPP9, the median seed-adjusted z-score was -0.224 (inactive).

Turning to GGAUAUUAAGGACAGGAAATT against RAN, the median seed-adjusted z-score was -3.09 (active).

For the sequence CCAUCAAGCUCUACAAGGATT against TOP3B, the median seed-adjusted z-score is -1.11 (active).

As for GUAUCAUGCCCAUCUGAAATT against ZMAT4, the median seed-adjusted z-score was -0.0468 (inactive).

In the case of GCUCCAACAUGGUCUACAATT against POLE, the median seed-adjusted z-score was -1.55 (active).

As for GCAAUCGGGUGGUAUCAUATT against COPS5, the median seed-adjusted z-score was -0.124 (inactive).

Regarding GCGUAUGGGAUUACAAGAATT against PAFAH1B1, the median seed-adjusted z-score is 0.391 (inactive).
